The text below walks through data of PubChem BioAssay.

Results filed as inconclusive are left out. Active and inactive are the calls of the source.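 Rule for the calls, unless noted: active = cell viability at or below a set limit in both duplicate runs, the limit being the all-compound median minus 4 SD (cut at about 23% in these data, passing the limit was not always enough); inconclusive = no clear call, values can overlap the other calls; inactive = the rest.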

A short description of assay [1]: reducers of endogenous Her2 protein level, primary screen, SKBR3 breast tumor cells, AlphaScreen, ATP viability (AID 461;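 active = Her2 level under about 52% in both replicate screens, with viability over 70% of control, limit read from the data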;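 for Her2 level: lower value means less Her2 protein in the cells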;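 for viability: percent of carrier control wells set as 100% viability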). The following applies: 18-24 h, measured here: SKBR3 viability, ATP luminescence, at 10 µM.
Assay [2] deals with Receptor tyrosine-protein kinase erbB-2 (Homo sapiens) (UniProt P04626). Described as above. The following applies: 18-24 h, at 10 µM, stronger effect = lower value.
Receptor tyrosine-protein kinase erbB-2 (Homo sapiens), sequence (P04626 whole entry, looked up): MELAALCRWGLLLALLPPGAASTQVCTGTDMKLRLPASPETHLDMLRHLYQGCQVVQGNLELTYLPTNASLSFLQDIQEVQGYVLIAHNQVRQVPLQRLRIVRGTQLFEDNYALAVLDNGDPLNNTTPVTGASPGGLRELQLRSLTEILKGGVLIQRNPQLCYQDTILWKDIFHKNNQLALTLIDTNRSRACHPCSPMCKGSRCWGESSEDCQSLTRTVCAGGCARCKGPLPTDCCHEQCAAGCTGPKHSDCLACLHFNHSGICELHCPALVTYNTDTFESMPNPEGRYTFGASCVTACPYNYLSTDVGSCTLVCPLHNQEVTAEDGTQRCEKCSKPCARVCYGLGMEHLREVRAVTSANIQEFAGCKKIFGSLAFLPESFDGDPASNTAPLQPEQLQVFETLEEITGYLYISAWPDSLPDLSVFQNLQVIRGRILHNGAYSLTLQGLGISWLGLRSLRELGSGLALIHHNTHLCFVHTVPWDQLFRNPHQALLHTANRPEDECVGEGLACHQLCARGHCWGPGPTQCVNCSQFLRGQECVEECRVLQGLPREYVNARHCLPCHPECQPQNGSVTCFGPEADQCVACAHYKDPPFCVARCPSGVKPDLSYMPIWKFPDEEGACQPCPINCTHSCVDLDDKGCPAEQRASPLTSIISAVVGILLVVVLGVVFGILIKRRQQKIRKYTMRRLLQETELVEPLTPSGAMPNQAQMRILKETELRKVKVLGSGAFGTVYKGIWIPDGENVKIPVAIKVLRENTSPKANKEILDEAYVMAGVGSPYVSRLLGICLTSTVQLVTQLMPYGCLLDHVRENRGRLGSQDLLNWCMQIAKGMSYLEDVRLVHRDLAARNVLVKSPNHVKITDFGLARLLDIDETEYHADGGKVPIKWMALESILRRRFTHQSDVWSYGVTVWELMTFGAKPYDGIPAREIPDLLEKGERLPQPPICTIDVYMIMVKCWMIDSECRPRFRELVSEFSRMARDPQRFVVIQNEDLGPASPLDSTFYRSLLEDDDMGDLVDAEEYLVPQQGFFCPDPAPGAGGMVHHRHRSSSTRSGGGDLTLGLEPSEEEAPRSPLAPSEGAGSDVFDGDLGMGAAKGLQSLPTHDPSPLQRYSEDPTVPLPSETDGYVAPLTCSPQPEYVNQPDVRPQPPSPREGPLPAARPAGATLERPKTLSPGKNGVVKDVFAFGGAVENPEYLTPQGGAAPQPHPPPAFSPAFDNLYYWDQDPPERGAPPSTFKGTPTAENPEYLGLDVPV
Assay [3] in a line: SK-BR-3 cell growth inhibitors, pilot screen, 24 h, human (AID 572;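 active = viability at or below 10% of carrier control in both of two separate runs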;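 note: compound exposure lasted between 18 and 24 h rather than exactly 24 h; 100% = carrier-treated control wells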). The note with it: SK-BR-3 viability, CellTiter-Glo luminescence, at 10 µM, stronger effect = lower value.
Assay [4] can be described thus: HUVEC growth inhibition – cell-based, human, primary screen (AID 575;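 active = viability at or below 30% in both replicate assays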;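 note: 100% = median of untreated cell wells with 0.1% DMSO on each plate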). The following applies: HUVEC proliferation, CellTiter-Glo luminescence, 72 h; at 10 µM; stronger effect = lower value. (Cellular ATP, detected with luciferase, serves as a proxy for viable cell number.)
Assay [5] in a line: growth inhibitors of H69AR lung tumor, primary screen, human, duplicate replicates (AID 580;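 active = viability at or under a set limit in both replicates, limit being median viability minus 3 SD, cut at about 48% in these data, passing the limit was not always enough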;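 note: 100% = mean luminescence of untreated wells and 0% = no signal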). The note with it: H69AR lung tumor cells viability, ATP luminescence, 72 h; at 10 µM; stronger effect = lower value.
Assay [6] is described as follows: reversal of MRP1-mediated doxorubicin resistance, pilot screen, H69AR cells, doxorubicin co-treatment (AID 601;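 active = viability loss from added drug above about 55%, and viability with drug at most 40%, in both replicates, limit read from the data, passing the limit was not always enough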). The following applies: CellTiter-Glo, 72 h, at 10 µM; for differential viability (reversal): stronger effect = higher value.
The nature of assay [7]: 384-well plate pilot, post-Golgi transport modulator project, inhibition of yeast transport mutant growth (AID 636; in the data active = inhibition above about 31%). The note with it: absorbance 615 nm, about 18 h, stronger effect = higher value.
Assay [8] is described as follows: growth suppression of yeast trafficking mutant, preliminary HTS, modulators of trafficking downstream of Golgi apparatus project, 1536-format plate, OD 615 nm (AID 637; in the data active = inhibition above about 30%). The following applies: yeast transport mutant growth, absorbance 615 nm, 18 h; stronger effect = higher value.
Assay [9] in a line: OD615 S. cerevisiae growth inhibition, permissive medium, pilot counter-assay, permissive growth control for S. cerevisiae lifespan shortening project (AID 705;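 active = growth inhibition above 25% in both replicates, a cutoff set 3 SD above the mean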). The following applies: OD615, 24 h, at 10 µM, stronger effect = higher value.
A short description of assay [10]: Restrictive medium S. cerevisiae growth inhibition, OD615, pilot screen of yeast lifespan reduction project, restrictive growth control (AID 706;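 active = growth inhibition above a set limit, 3 SD over mean compound inhibition, in both replicates, cut at about 43% in these data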;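 note: modified DeaD lifespan yeast strain shifted to restrictive glucose medium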). The note with it: OD615, 48 h, at 10 µM, stronger effect = higher value.
Assay [11] in a line: viability gain of MRP-1-high H69AR cells under doxorubicin, pilot screen, MRP-1 activator project, CellTiter-Glo, duplicate (AID 807;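 active = viability increase at or above a cutoff of the median across tested compounds plus 3 SD, cut at about 8.5% in these data, passing the limit was not always enough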;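 note: compound pretreatment 18-22 h then 72 h combined with doxorubicin; 0% = doxorubicin alone and 100% = vehicle without doxorubicin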). The note with it: H69AR viability with doxorubicin, CellTiter-Glo luminescence; at 10 µM; stronger effect = higher value.
Assay [12] in a line: growth suppression of beta-catenin knockout HCT116, pilot screen, human colon tumor cells (AID 823).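 Note: 0% = wells killed by 20 µM Hyamine and 100% = untreated DMSO cell wells.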 The note with it: CellTiter-Glo, 60 h, at 10 µM, stronger effect = lower value.
Assay [13] can be described thus: growth suppression of PTEN-deleted HCT116, pilot screen, cell-based, HCT116 clonal line, CellTiter-Glo (AID 824;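 active = viability at or below 27.92% in each of two runs, the all-compound median minus 4 SD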;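 note: 0% = 20 µM Hyamine control and 100% = vehicle cell control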). The following applies: 60 h, at 10 µM, stronger effect = lower value.
The nature of assay [14]: inhibitors of the yeast RAM network, pilot screen, dse1pr::URA3 reporter, 5-FOA selection (AID 869;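 active = inhibition over a set limit, the all-compound mean plus 3 SD, in both replicate runs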;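 note: 0% = DMSO wells with no growth and 100% = 10 µM 1-NA-PP1 with full growth; RAM network block rescues cells from 5-FOA so hits raise OD615 growth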). The following applies: S. cerevisiae dse1pr::URA3 5-FOA growth, OD615, 2 d; at 10 µM; stronger effect = higher value; strain carries analog-sensitive mutant Cbk1 kinase.
A short description of assay [15]: RAM signaling pathway blockade in yeast – S. cerevisiae, Pdr1DBD-CYC8 efflux-inhibited sensitized strain, primary screen (AID 1298;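 active = RAM network inhibition above 8.4% in each of two replicates, 3 SD over the compound average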;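 note: 0% = DMSO untreated cells without growth and 100% = 10 µM 1-NA-PP1 full growth; higher means more yeast growth rescued from 5-FOA killing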). The following applies: S. cerevisiae cbk1-as DSE1-URA3 strain, 5-FOA growth OD615, 2 d; at 50 µM; stronger effect = higher value.
Setting [16] is: H69AR cells + 2 uM doxorubicin, measured here: viability with 2 uM doxorubicin, stronger effect = lower value.
Where [17] appears, read: H69AR cells, compound alone cytotoxicity.

In general, viability refers to a read-out of living cells in per cent, often relative to untreated cells. As a reminder, the inhibition is the change of the read-out against control, counted positive when it falls. Regarding `Nc1[nH]nc2nc(N3CCCC3)nc(-c3ccccc3)c12`, the viability in [1] was 113%; in assay [3], 113% (inactive); in assay [4] it was 92% (inactive); in assay [5] it was 95.6% (inactive); in assay [6] (setting [16]), 88.6%; in [6] (setting [17]) it was 95.6%. Further, the results for the viability in assay [12] and in assay [13] were 99% (inactive) and 90.9% (inactive), respectively. Also, the Her2 level in assay [2] is 97.5% (inactive). Also, in assay [6] (H69AR cells + 2 uM doxorubicin), the differential viability (reversal) is 7% (inactive). Besides, the inhibition in assay [7] was -6.27% (inactive); in [8] it was 2.1% (inactive); in assay [14], 0.285% (inactive). The growth inhibition is -6.15% (inactive) in assay [9] and -9.01% (inactive) in assay [10]. The viability increase in assay [11] is -4.09% (inactive). Further, the RAM network inhibition in assay [15] is -0.16% (inactive).
For the compound `COc1ccccc1S(=O)(=O)Cc1ccc(C(=O)N2CCN(c3ccc(C)cc3)C(C)C2)o1` (stereo not drawn), the viability was 82.5% in assay [1]; 82.5% (inactive) in assay [3]; 52.4% (inactive) in assay [4]; 7.92% (active) in assay [5]; 56.3% in [6] (setting [16]); 7.92% in assay [6] (setting [17]). For the same compound, the values for the viability in assay [12] and in assay [13] were 43.2% (inactive) and 36.8% (inactive), respectively. In addition, in [2], the Her2 level was 64.5% (inactive). Moreover, the differential viability (reversal) in assay [6] (H69AR cells + 2 uM doxorubicin) was -48.4% (inactive). Besides, the inhibition is -1.07% (inactive) in assay [7], 1.64% (inactive) in assay [8] and 0.41% (inactive) in assay [14]. Also, the growth inhibition is 4.27% (inactive) in assay [9] and -15.2% (inactive) in [10]. In addition, the viability increase in assay [11] was -6.26% (inactive). For the same compound, the RAM network inhibition in [15] is 5.28% (inactive).
In the case of `COc1ccc(-c2nc(CSCC(=O)N3CCc4ccccc4C3)c(C)o2)cc1OC`, the viability was 88.5% in [1]; 88.5% (inactive) in assay [3]; 93.8% (inactive) in assay [4]; 92.6% (inactive) in assay [5]; 92.4% in assay [6] (setting [16]); 92.6% in assay [6] (setting [17]). Besides, the figures for the viability in [12] and in assay [13] were 93.9% (inactive) and 89.8% (inactive), respectively. The Her2 level in [2] is 69.5% (inactive). In addition, in assay [6] (H69AR cells + 2 uM doxorubicin), the differential viability (reversal) was 0.215% (inactive). Besides, the inhibition was -0.38% (inactive) in [7], -0.5% (inactive) in assay [8] and -0.395% (inactive) in assay [14]. For the same compound, the growth inhibition is 13.3% (inactive) in assay [9] and 33.4% (inactive) in [10]. Besides, in assay [11], the viability increase was -3.15% (inactive). Moreover, the RAM network inhibition in assay [15] was 3.92% (inactive).
Regarding `CCOC(=O)c1ccc(NS(=O)(=O)c2ccc3c(c2)oc(=O)n3C)cc1`, the viability was 132% in assay [1]; 132% (inactive) in assay [3]; 118% (inactive) in assay [4]; 113% (inactive) in assay [5]; 105% in assay [6] (setting [16]); 113% in assay [6] (setting [17]). The viability in [12] was 101% (inactive); in assay [13] it was 86.4% (inactive). Moreover, the Her2 level in assay [2] was 118% (inactive). In addition, the differential viability (reversal) in assay [6] (H69AR cells + 2 uM doxorubicin) was 7.4% (inactive). The values for the inhibition in assay [7], in assay [8] and in [14] were -0.77% (inactive), -2.17% (inactive) and 0.865% (inactive), respectively. The growth inhibition in assay [9] was -0.745% (inactive); in assay [10] it was 3.2% (inactive). Moreover, the viability increase in [11] was 1.82% (inactive). In [15], the RAM network inhibition was 2.11% (inactive).
`COc1nc(Oc2ccc(=O)n(C)n2)nc(N(C)C)n1`: the viability in assay [1] is 81%; in assay [3], 81% (inactive); in [4], 88.5% (inactive); in [5] it was 92.7% (inactive); in assay [6] (setting [16]) it was 95.1%; in assay [6] (setting [17]) it was 92.7%. The results for the viability in [12] and in assay [13] were 95.2% (inactive) and 101% (inactive), respectively. Besides, the Her2 level in assay [2] is 107% (inactive). Besides, the differential viability (reversal) in assay [6] (H69AR cells + 2 uM doxorubicin) is -2.47% (inactive). In addition, the inhibition is 1.67% (inactive) in [7], -9% (inactive) in assay [8] and 2.61% (inactive) in [14]. Also, the growth inhibition in assay [9] was -3.33% (inactive); in [10], 0.62% (inactive). Moreover, the viability increase in assay [11] was 0.29% (inactive). The RAM network inhibition in assay [15] is 1.59% (inactive).
Regarding `COC(=O)C(C)Sc1nc2c(c(=O)n1-c1ccccc1)SCC2` (stereo not drawn), the viability in [1] was 102%; in assay [3] it was 102% (inactive); in assay [4], 84.3% (inactive); in [5], 94.9% (inactive); in [6] (setting [16]), 107%; in [6] (setting [17]), 94.9%. For the same compound, the viability was 87.1% (inactive) in assay [12] and 90.8% (inactive) in assay [13]. In addition, the Her2 level in assay [2] was 77.5% (inactive). In assay [6] (H69AR cells + 2 uM doxorubicin), the differential viability (reversal) is -12.1% (inactive). Further, the inhibition was -6.99% (inactive) in [7], -4.44% (inactive) in assay [8] and 1.94% (inactive) in assay [14]. For the same compound, the values for the growth inhibition in [9] and in assay [10] were -12.1% (inactive) and -4.13% (inactive), respectively. Further, in [11], the viability increase was -1.78% (inactive). Further, the RAM network inhibition in assay [15] is 4.56% (inactive).
For the compound `COC(=O)CN1C(=O)C(O)(CC(=O)c2ccc(Cl)cc2)c2ccccc21` (stereo not drawn), the viability in assay [1] was 87.5%; in assay [3], 87.5% (inactive); in assay [4], 94.4% (inactive); in assay [5], 70.5% (inactive); in assay [6] (setting [16]), 91.8%; in assay [6] (setting [17]), 70.5%. The figures for the viability in [12] and in [13] were 87.3% (inactive) and 91.5% (inactive), respectively. The Her2 level in [2] was 88.5% (inactive). The differential viability (reversal) in [6] (H69AR cells + 2 uM doxorubicin) was -21.3% (inactive). In addition, the inhibition is -6.8% (inactive) in [7], 5% (inactive) in [8] and 1.81% (inactive) in assay [14]. Further, the growth inhibition in [9] is -0.49% (inactive); in [10], -8.47% (inactive). In addition, the viability increase in assay [11] is -3.44% (inactive). The RAM network inhibition in assay [15] was 0.35% (inactive).
As for `O=C(c1cc2ccccc2oc1=O)N1CCN(c2ccc(N3CCOCC3)nn2)CC1`, the viability in assay [1] was 98%; in assay [3], 98% (inactive); in assay [4], 88.5% (inactive); in assay [5], 101% (inactive); in assay [6] (setting [16]), 93.9%; in assay [6] (setting [17]), 101%. The viability in assay [12] was 101% (inactive); in [13], 96.6% (inactive). Moreover, in assay [2], the Her2 level was 118% (inactive). For the same compound, the differential viability (reversal) in assay [6] (H69AR cells + 2 uM doxorubicin) is 7.39% (inactive). Also, the inhibition was -0.77% (inactive) in assay [7], -2% (inactive) in [8] and 0.885% (inactive) in [14]. For the same compound, the growth inhibition in [9] was 5.29% (inactive); in assay [10], -7.26% (inactive). For the same compound, the viability increase in [11] was -1.81% (inactive). Moreover, the RAM network inhibition in assay [15] was -0.58% (inactive).
For `O=C(NCc1ccc2c(c1)OCO2)C1CCC(CNc2c(N3CCCCC3)c(=O)c2=O)CC1` (stereo not drawn), the viability was 92.5% in assay [1]; 92.5% (inactive) in [3]; 94% (inactive) in assay [4]; 98.9% (inactive) in assay [5]; 91.9% in assay [6] (setting [16]); 98.9% in assay [6] (setting [17]). The values for the viability in [12] and in [13] were 94.6% (inactive) and 88.9% (inactive), respectively. The Her2 level in [2] was 106% (inactive). Also, in assay [6] (H69AR cells + 2 uM doxorubicin), the differential viability (reversal) is 7% (inactive). The inhibition is 0.64% (inactive) in assay [7], -2.17% (inactive) in assay [8] and 1% (inactive) in assay [14]. The growth inhibition was -2.47% (inactive) in assay [9] and 4.78% (inactive) in assay [10]. Moreover, the viability increase in [11] is -2.93% (inactive). Moreover, the RAM network inhibition in [15] is -0.46% (inactive).
